# Results filed as inconclusive are left out. The source made the active and inactive calls. Rule for the calls: active = hit-call score of the fitted dose curve at least 0.9, where 1 is the maximum; inconclusive = response in the unintended direction; inactive = score below 0.9.
# Read-out: Cytochrome P450 3A4 (Homo sapiens) (UniProt P08684)
# Experiment: CLD_CYP3A4_48hr: CellzDirect (CLD) Gene Expression Assay for xenobiotic metabolism (CYP3A4) at 48 hours (AID 2283698)
# Procedure: CLD_48hr is a cell-based, multiplexed-readout assay that uses hepatocyte, a human liver primary cell, with measurements taken at 48 hours after chemical dosing in a 96-well plate.CLD_CYP3A4_48hr is one of 16 assay component(s) measured or calculated from the CLD_48hr assay. It is designed to make measurements of mRNA induction, a form of inducible reporter, as detected with chemiluminescence signals by Quantitative Nuclease Protection Assay (qNPA) technology.Data from the assay component CLD_CYP3A4_48hr was analyzed at the endpoint, CLD_CYP3A4_48hr, in the positive analysis fitting direction relative to DMSO as the negative control and baseline of activity. Using a type of inducible reporter, gain-of-signal activity can be used to understand changes in the reporter gene as they relate to the gene CYP3A4. Furthermore, this assay endpoint can be referred to as a primary readout. To generalize the intended target to other relatable targets, this assay endpoint is annotated to the cyp intended target family, where subfamily is xenobiotic metabolism.
# Human hepatocyte cultures were treated daily for two consecutive days with fresh dosing solutions containing appropriate concentrations of the 320 ToxCast chemicals (chemical identities were blinded to CellzDirect and other ToxCast collaborators), vehicle control (0.2% DMSO), and positive control inducers as summarized in Table 1. Due to the large number of treatment groups and chemicals examined, the ToxCast chemicals were divided into two groups (spanning two independent cultures of hepatocytes from separate donor preparations (Hu778: ToxCast plates 1 and 2; Hu776: ToxCast plates 3 and 4). Each preparation of human hepatocyte cultures was treated with respective vehicle control, medium only control, set of six positive controls/reference chemicals for the five hepatic receptor pathways, and a subset of eight of the ToxCast chemicals (indoxacarb, pyrithiobac-sodium, norflurazon, cyhalofop-butyl, methomyl, thiram, acetochlor, and propiconazole). These replicate data, coupled with internal replicates designed within the blinded ToxCast chemical library, provided additional data to evaluate interindividual differences between hepatocyte preparations and their potential impact on chemical profiles.Cell morphology and integrity were evaluated using phase-contrast microscopy as an indicator of hepatocyte cell health (Tyson & Green, 1987). Cultures for each treatment group (i.e., media, vehicle [0.2% DMSO], positive control inducers [multiple concentrations], and the ToxCast chemicals [multiple concentrations]) were observed and cell morphology was assessed relative to vehicle control cultures at each harvest time point (0, 6, 24, or 48 h). […] Images were evaluated at the conclusion of the study to assess changes in cell integrity and account for the effects of chemical exposure on uncharacteristic changes in concentration-dependent gene expression profiles. The results from these determinations of apparent cytotoxicity were annotated (yes/no) alongside the corresponding qNPA data for reference.At the conclusion of each treatment period, hepatocyte cultures (96-well) were washed with 1 volume of HBSS, lysed by addition of 25 ul ArrayPlate lysis buffer (HTG, Tucson, AZ), and 70 ul/well of Denaturation Oil, denatured by incubation at 95C for 10 min, and frozen at approximately -70C until analysis by nuclease protection assay (qNPA) (Roberts et al., 2007). For qNPA analysis, cell lysates were thawed at 50C for approximately 30 min, qNPA probes were added, and samples were incubated at 95C for 10 min to begin the detection process by denaturing the target RNA, dissociating the duplexes and secondary structure hybridization. At the conclusion of the hybridization period, S1 nuclease reagent was added to each sample to digest all nonprotected nucleotides at 50C for 60-90 min. […]
# Sequence of Cytochrome P450 3A4 (Homo sapiens) (P08684 whole entry, looked up): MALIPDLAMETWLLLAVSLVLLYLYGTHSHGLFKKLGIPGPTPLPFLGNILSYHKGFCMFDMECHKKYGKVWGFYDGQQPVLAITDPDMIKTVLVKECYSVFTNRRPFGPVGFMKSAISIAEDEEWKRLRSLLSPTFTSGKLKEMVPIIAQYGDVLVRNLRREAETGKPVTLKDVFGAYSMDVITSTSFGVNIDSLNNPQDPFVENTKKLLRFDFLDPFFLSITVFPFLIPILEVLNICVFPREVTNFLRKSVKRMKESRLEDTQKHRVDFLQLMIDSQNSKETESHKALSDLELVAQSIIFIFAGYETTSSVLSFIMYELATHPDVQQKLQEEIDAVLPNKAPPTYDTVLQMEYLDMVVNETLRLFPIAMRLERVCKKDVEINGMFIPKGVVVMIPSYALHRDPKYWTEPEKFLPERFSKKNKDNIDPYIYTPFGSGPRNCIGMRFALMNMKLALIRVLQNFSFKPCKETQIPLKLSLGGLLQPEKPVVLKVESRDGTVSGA
Structure (SMILES),outcome,AC50
COP(=O)(OC)OC=C(Cl)Cl,inactive,
CC(C)N(C(=O)COc1nnc(C(F)(F)F)s1)c1ccc(F)cc1,,5.1 µM (active)
O=S(=O)(O)C(F)(F)C(F)(F)C(F)(F)C(F)(F)C(F)(F)C(F)(F)C(F)(F)C(F)(F)F,inactive,
CC(C)OC(=O)Nc1cccc(Cl)c1,,36.3 µM (active)
C[C@H]1[C@H](c2ccc(Cl)cc2)SC(=O)N1C(=O)NC1CCCCC1,,1.97 µM (active)
O=[N+]([O-])c1c(Cl)c(Cl)c(Cl)c(Cl)c1Cl,,3.39 µM (active)
N#Cc1c(Cl)c(Cl)c(Cl)c(C#N)c1Cl,,0.000914 µM (active)
COC(=O)c1ccccc1S(=O)(=O)NC(=O)Nc1nc(C)nc(OC)n1,inactive,
Oc1cc(Cl)ccc1Oc1ccc(Cl)cc1Cl,inactive,
CCCN(CCOc1c(Cl)cc(Cl)cc1Cl)C(=O)n1ccnc1,,0.432 µM (active)
CCc1ccc(C(=O)NN(C(=O)c2cc(C)cc(C)c2)C(C)(C)C)cc1,,2.15 µM (active)
CC1(C)C(C=C(Cl)Cl)C1C(=O)OC(C#N)c1ccc(F)c(Oc2ccccc2)c1 (stereo unspecified),,6.91 µM (active)
CCOCN(C(=O)CCl)c1c(C)cccc1CC,,2.16 µM (active)
CC(C)(C)C(O)/C(=C\c1ccc(Cl)cc1Cl)n1cncn1 (stereo unspecified),,1.9 µM (active)
CCOc1nc(NC)nc(NC(=O)NS(=O)(=O)c2ccccc2C(=O)OC)n1,inactive,
Clc1ccccc1-c1nnc(-c2ccccc2Cl)nn1,,6.89 µM (active)
Cc1[nH]c(=O)n(C(C)(C)C)c(=O)c1Cl,inactive,
COP(=S)(OC)Oc1ccc(SC)c(C)c1,inactive,

Structure (SMILES),outcome,AC50
O=C(Nc1ccccc1)Nc1cnns1,inactive,
CCC(C)(C)C(=O)OC1=C(c2ccc(Cl)cc2Cl)C(=O)OC12CCCCC2,,34.8 µM (active)
CCC(C)Nc1c([N+](=O)[O-])cc(C(C)(C)C)cc1[N+](=O)[O-] (stereo unspecified),,2.7 µM (active)
CCOC1Oc2ccc(OS(C)(=O)=O)cc2C1(C)C (stereo unspecified),,5.87 µM (active)
O=C(O)COc1ccc(Cl)cc1Cl,inactive,
CCCN(CCC)c1c([N+](=O)[O-])cc(C(F)(F)F)cc1[N+](=O)[O-],,8.57 µM (active)
O=C(NC(=O)c1c(F)cccc1F)Nc1ccc(OC(F)(F)C(F)OC(F)(F)F)c(Cl)c1 (stereo unspecified),inactive,
CCN(CC)C(=O)SCc1ccc(Cl)cc1,,20 µM (active)
CNC(=O)/C=C(\C)OP(=O)(OC)OC,,1.9 µM (active)
C#CCN1C(=O)COc2cc(F)c(N3C(=O)C4=C(CCCC4)C3=O)cc21,,4.94 µM (active)
CC1(c2ccc(Oc3ccccc3)cc2)OC(=O)N(Nc2ccccc2)C1=O (stereo unspecified),inactive,
O=[N+]([O-])/N=C1\NCCN1Cc1ccc(Cl)nc1,inactive,
O=S1OCC2C(CO1)C1(Cl)C(Cl)=C(Cl)C2(Cl)C1(Cl)Cl (stereo unspecified),,9.22 µM (active)
O=C(O)C(F)(F)C(F)(F)C(F)(F)C(F)(F)C(F)(F)C(F)(F)C(F)(F)F,,3.97 µM (active)
CNC(=O)Oc1ccccc1OC(C)C,,3.99 µM (active)
CCC(C)(NC(=O)c1cc(Cl)c(C)c(Cl)c1)C(=O)CCl (stereo unspecified),,2.52 µM (active)
CCS(=O)(=O)c1cccnc1S(=O)(=O)NC(=O)Nc1nc(OC)cc(OC)n1,,20 µM (active)
COP(=S)(OC)Oc1ccc([N+](=O)[O-])cc1,,8.47 µM (active)

# Reference: PubChem BioAssay (EPA / NIEHS)
